BAZ2B block: BAZ2B (human) inhibition; Q9UIF8; AlphaScreen BAZ2B-H3K14Ac peptide displacement; Potency, µM (top dose mostly 114 µM), without a hit: at the highest dose activity change, negative = inhibition, actives largely listed as inhibitors; 360,000 compounds, 4.4% hits; AID 504333; further: potency means the concentration at half of the fitted maximal effect; on the % scale 0 is the no-effect control and ±100 the full control effect; nearly all actives have a fitted effect of over 60% in size
Target sequence (Q9UIF8 whole entry, looked up): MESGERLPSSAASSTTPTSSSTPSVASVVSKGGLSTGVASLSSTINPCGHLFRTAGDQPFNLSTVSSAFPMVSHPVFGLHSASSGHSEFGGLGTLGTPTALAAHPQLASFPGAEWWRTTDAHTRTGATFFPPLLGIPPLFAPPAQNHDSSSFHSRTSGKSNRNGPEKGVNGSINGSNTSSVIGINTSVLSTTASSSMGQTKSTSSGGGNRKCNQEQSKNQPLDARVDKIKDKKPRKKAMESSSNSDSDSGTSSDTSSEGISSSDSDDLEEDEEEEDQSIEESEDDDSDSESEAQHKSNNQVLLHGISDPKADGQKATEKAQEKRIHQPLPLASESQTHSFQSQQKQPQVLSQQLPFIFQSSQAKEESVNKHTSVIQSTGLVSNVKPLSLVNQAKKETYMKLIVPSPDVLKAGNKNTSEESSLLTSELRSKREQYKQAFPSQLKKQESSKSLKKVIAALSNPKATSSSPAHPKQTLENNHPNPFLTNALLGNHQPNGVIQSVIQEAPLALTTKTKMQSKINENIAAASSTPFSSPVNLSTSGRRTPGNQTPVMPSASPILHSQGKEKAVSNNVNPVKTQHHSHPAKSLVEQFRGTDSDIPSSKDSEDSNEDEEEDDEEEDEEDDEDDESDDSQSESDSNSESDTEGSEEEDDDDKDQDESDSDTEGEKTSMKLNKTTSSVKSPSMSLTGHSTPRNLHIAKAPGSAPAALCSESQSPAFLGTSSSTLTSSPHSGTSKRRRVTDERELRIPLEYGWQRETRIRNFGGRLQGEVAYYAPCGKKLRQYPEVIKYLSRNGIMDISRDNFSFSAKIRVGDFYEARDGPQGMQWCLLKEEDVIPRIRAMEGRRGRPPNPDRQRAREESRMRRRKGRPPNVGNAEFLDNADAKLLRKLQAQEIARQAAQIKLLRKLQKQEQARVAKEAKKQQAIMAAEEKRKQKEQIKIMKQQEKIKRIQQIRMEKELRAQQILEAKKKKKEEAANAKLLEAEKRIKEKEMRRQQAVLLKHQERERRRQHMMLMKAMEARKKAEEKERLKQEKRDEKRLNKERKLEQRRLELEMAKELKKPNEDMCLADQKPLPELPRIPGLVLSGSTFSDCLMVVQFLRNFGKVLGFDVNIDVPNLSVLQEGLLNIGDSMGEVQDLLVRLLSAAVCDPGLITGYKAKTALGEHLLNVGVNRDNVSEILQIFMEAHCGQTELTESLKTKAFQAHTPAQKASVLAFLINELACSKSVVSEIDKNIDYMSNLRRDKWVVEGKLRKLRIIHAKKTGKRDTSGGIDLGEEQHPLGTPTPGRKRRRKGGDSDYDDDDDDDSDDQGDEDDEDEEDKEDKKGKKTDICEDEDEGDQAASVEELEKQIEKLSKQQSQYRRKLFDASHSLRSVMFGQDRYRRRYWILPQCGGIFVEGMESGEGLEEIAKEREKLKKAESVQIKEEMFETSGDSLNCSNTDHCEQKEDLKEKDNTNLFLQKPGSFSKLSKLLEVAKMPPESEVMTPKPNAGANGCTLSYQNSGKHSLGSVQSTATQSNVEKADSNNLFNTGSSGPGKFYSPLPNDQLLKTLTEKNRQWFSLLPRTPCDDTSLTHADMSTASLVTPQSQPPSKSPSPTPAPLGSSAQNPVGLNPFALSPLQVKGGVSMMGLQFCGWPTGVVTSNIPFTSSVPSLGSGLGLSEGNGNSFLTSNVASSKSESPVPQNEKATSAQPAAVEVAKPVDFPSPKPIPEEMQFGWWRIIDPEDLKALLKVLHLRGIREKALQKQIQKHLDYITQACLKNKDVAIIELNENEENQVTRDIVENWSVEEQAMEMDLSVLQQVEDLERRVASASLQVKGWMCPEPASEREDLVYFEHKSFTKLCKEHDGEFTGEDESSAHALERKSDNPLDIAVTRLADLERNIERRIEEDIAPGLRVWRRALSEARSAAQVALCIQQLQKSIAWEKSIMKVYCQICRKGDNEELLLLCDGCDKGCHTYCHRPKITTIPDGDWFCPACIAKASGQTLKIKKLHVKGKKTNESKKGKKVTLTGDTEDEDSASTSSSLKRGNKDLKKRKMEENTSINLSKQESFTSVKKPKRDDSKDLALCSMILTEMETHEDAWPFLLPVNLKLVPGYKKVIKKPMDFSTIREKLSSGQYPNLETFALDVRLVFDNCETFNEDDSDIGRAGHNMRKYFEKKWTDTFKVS
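Compounds, titrated to a top concentration of 110 uM, were incubated 30 min at room temperature with preformed BAZ2B/acetyl-K14 H3 peptide complex (50 nM each). Proximity signal was measured by AlphaScreen after 20 min with beads.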
PI5P4Ka inh: inhibitors of human PI5P4K alpha; P48426; PI5P4Kalpha enzyme, ADP-Glo luminescence, 60 min; hits give low values; max response, %; 330,000 compounds, 1.2% hits; active means max response of -50% or lower; inconclusive means between -30% and -50%; inactive means -30% or higher; further: value at the top dose of about 77 µM; on the % scale 0 is the no-effect control and ±100 the full control effect
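ADP-Glo luminescence end-point after a 60 min room-temperature kinase reaction. PI5P4Kalpha and substrate in HEPES pH 7.4 buffer with EGTA, 0.1% CHAPS and 5% DMSO; ATP at 5 microM final.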
L3MBTL1 block: blocks human L3MBTL1 | Q9Y468 | Potency, µM (top dose mostly 57.1 µM), without a hit: at the highest dose activity, negative = inhibition, most hits filed as inhibitors | 230,000 compounds, 0.66% hits | AlphaScreen L3MBTL1–H3K9me1 peptide binding; further: potency means the concentration at half of the fitted maximal effect; on the % scale 0 is the no-effect control and ±100 the full control effect; nearly all actives have a fitted effect of over 60% in size
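Read-out is AlphaScreen signal from streptavidin donor and nickel chelate acceptor beads (10 ug/mL final each) bridging L3MBTL1 (50 nM) and biotinylated K9-monomethylated H3(1-15) peptide (75 nM), after 30 min compound exposure at room temperature.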
HP1b chromo inh: inhibitors of HP1-beta chromodomain binding to methylated histone tails; AlphaScreen HP1-beta / biotin-H3K9me3 peptide binding; Potency, µM (highest dose often 114 µM), for the others: at the highest dose activity change, negative = inhibition, hits mostly inhibitors; P83916; 390,000 compounds, 0.56% hits; further: potency means the concentration at half of the fitted maximal effect; nearly all actives have a fitted effect of over 70% in size
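HP1-beta protein (50 nM final) preincubated 30 min at room temperature with biotinylated H3(1-18)K9me3 peptide (50 nM) in PBS pH 7.4, 0.01% Tween-20, then compound added for 30 min. AlphaScreen streptavidin donor/nickel chelate acceptor beads (10 ug/mL final), 30 min dark, luminescence read.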
JMJD2A Tudor inh: inhibitors of human JMJD2A Tudor domain; O75164; AlphaScreen JMJD2A-Tudor / H3K4me3 peptide binding; Potency, µM (series often up to 114 µM), for inactives: top-dose activity change, negative = inhibition, most hits filed as inhibitors; 390,000 compounds, 4.4% hits; AID 504339; further: potency means the concentration at half of the fitted maximal effect; on the % scale 0 is the no-effect control and ±100 the full control effect; nearly all actives have a fitted effect of over 50% in size
JMJD2E inh: JMJD2E (human) inhibition; B2RXH2; JMJD2E catalytic domain, FDH-coupled NADH fluorescence (FDH is formaldehyde dehydrogenase); Potency, µM (highest dose often 57.1 µM), for inactives: at the highest dose activity change, negative = inhibition, actives largely listed as inhibitors; 230,000 compounds, 1.6% hits; AID 2147; active means well fitted inhibition curve with a large enough effect, not every such curve was filed as active; inconclusive means small, poorly fitted or top-dose-only effect, or another doubt; inactive means no such curve, though single readings can be large or run the other way;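 further: potency means the concentration at half of the fitted maximal effect; 0% = wells with enzyme and -100% = buffer wells without enzyme; nearly all actives have a fitted effect of over 50% in size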
* marks the source's active call; other numbers are inactive results; ? = inconclusive; · = not tested or not shown; ! = not confirmed by another sample; [ ] = remark or other dose. A selection: hits, their analogues and other compounds. The true share with any hit is near 5.7%. Unless noted, the call rests on the fitted dose curve; in most records, active means well fitted inhibition curve with a large enough effect; inconclusive means small, poorly fitted or top-dose-only effect; inactive means no such curve, though single readings can be large or run the other way.

SMILES	BAZ2B block	PI5P4Ka inh	L3MBTL1 block	HP1b chromo inh	JMJD2A Tudor inh	JMJD2E inh
Cc1ccc(NC(=O)Cn2cc(S(=O)(=O)N3CCCC3)c(S(=O)(=O)N3CCCC3)c2)c(C)c1	5%[57.1 µM]	·	·	35%	-8%	·
CCCCOc1ccc(CNC(=O)Cc2ccc(NC(=O)N3CCCCc4ccccc43)cc2)cc1	-19%	·	·	10%	79µM*	·
CC1=C(C#N)C(=O)NC(=O)/C1=C\c1ccc(-c2cc(C)c(C)cc2[N+](=O)[O-])o1	45µM*	-65*	?	?	56µM*	25µM*
Cn1c2cc([N+](=O)[O-])sc2c2cnn(Cc3ccccc3F)c(=O)c21	-1%	·	-12%	·	·	·
CC(C)N=c1scc(-c2cccs2)n1/N=C/c1ccc(O)c(O)c1O	32µM*	-60*	?	25µM*	22µM*	28µM*
COc1ccc(-c2cc(-c3c(O)c(OC)c4occc4c3OC)[nH]n2)cc1OC	?	·	-12%	?	56µM*	?
O=C(CSCc1ccc(F)cc1)NCc1ccc(F)cc1	0%	-4	·	28%	100µM*!	-2%
CC(=O)Nc1cccc(Nc2cc(C)nn2C)c1	·	-8	·	·	·	·
Cc1cc(C)c(NC(=O)CSc2ncc3c(n2)-c2cc(Cl)ccc2N(C)S3(=O)=O)c(C)c1	33%	·	·	36%	-15%	·
Cn1c(SCC(=O)Nc2ccc(N3CCOCC3)cc2)nnc1-c1ccco1	-23%	5	·	-15%	-21%	·
COc1ccc(C2C(C(C)=O)=C(O)C(=O)N2c2cccnc2)c(OC)c1 (centres undefined)	?	-4	1%	16%	25µM*	-23%
CN(C)c1ccc(C(C(=O)NCC2CCCO2)N(C(=O)c2snc(C(N)=O)c2N)c2ccccc2)cc1 (centres undefined)	-1%	0	·	28%	-6%	·
Cc1cccc(N2C(=O)CC(Sc3ccccc3C(=O)O)C2=O)c1 (centres undefined)	-3%	0	10%	38%	45µM*	3%
Cc1ccc(-c2ccc(=O)n(CC(=O)NCCc3ccc(Cl)cc3)n2)cc1	2%	·	·	3%	89µM*	·
CCOc1cc(CNc2ccccc2)cc(Br)c1OCc1ccc(F)cc1	0%	13	·	62%	12%	1%
O=C(CNC1CCCCC1)N1CCc2ccccc2C1	71µM*	2	·	-10%	3.2µM*	-17%
CCOc1ccc(/C=N/NC(=O)C(C)N(c2ccc(OC)cc2)S(C)(=O)=O)cc1 (centres undefined)	0%	·	-1%	13%	-16%	0%
Cc1[nH]n(-c2ccccc2)c(=S)c1C=NCCCN=Cc1c(C)[nH]n(-c2ccccc2)c1=S	?	-76*	-14%	14µM*	2µM*	9%
Oc1cccc(/C=N/Nc2cccc3cccnc23)c1	?	31	?	?	?	?
Cc1ccc(Cl)cc1N1CCN(CCNC(=O)Nc2ccccc2Cl)CC1	-15%	·	·	15%	-32%	·
COc1cccc2cc(-c3cn4cccc(C)c4n3)c(=O)oc12	·	·	·	5%	-10%	·
O=C1N=c2ccccc2=C1c1sc(=S)n(CC2CCCO2)c1O (centres undefined)	?	0	·	9%	-8%	-4%
O=C(CSc1nc2ccccc2[nH]1)NC1CCCC1	79µM*	-23	?	-9%	-22%	-3%
CCCN1C(=O)c2cc(C(=O)Nc3ccc(OC)cc3OC)ccc2C1Nc1ccc(OC)cc1OC (centres undefined)	?	-5	·	-20%	28µM*	-21%
COc1ccc(NC(=O)CSC2=Nc3ccccc3C3=NC(Cc4ccccc4)C(=O)N23)cc1 (centres undefined)	-17%	·	·	-11%	-25%	·
SMILES	BAZ2B block	PI5P4Ka inh	L3MBTL1 block	HP1b chromo inh	JMJD2A Tudor inh	JMJD2E inh
O=C(COc1ccccc1/C=C\c1[nH]c(=O)[nH]c(=O)c1[N+](=O)[O-])Nc1ccccc1	-8%	-69*	·	-10%	-24%	-5%
CCOc1ccc(NC(=O)c2c(NCc3cccs3)sc3c2CCC(C)C3)cc1 (centres undefined)	-38%	·	·	26%	?	·
CCOC(=O)c1noc2ncnc(Nc3cccc(OC)c3)c12	-2%	·	·	11%	-11%	·
COc1ccc(CNC(=O)c2ccc3ccccc3n2)cc1OC	1%	3	·	29%	-5%	·
Clc1ccc(Nc2nc(-c3ccccc3)c3ccccc3n2)c(Cl)c1	15%	·	·	36%	3%	·
CCCCc1cn([C@@H](CCCCN)C(=O)N2CCNCC2)nn1	?	3	10%	35%	56µM*	1%
CCOC(=O)c1ccc(N2C(=O)CC(Sc3nc(C)cc(C)n3)C2=O)cc1 (centres undefined)	-8%	0	2%	56%	12%	·
COC(=O)/C(=C\C=C\c1ccccc1)NC(=O)c1ccccc1	-4%	-54*	16%	-3%	25µM*	-3%
Cc1ccc(N2C(=O)NC(NS(=O)(=O)c3ccc(Cl)cc3)(C(F)(F)F)C2=O)cc1C (centres undefined)	-9%	·	·	26%	-7%	·
Cn1c(=O)oc2cc(S(=O)(=O)NC(Cc3ccccc3)C(=O)NCc3ccccc3Cl)ccc21 (centres undefined)	1%[57.1 µM]	·	·	42%	6%	·
CCOc1ccc(NC(=S)NC(=O)/C=C/c2ccco2)cc1	-5%	-12	1%[2.29 µM]	7%	-19%	·
COc1cc(C(CCN2CCCC2)c2c(OC)cc(OC)c3c(-c4ccccc4)cc(=O)oc23)cc(OC)c1OC (centres undefined)	-18%	0	·	-2%	?	-24%
Cc1ccc(-c2nc3ccccn3c2NCc2ccc3c(c2)OCO3)cc1	?	1	?	?	100µM*	?
Cc1[nH]c(=O)[nH]c1C(=O)CCCCC(=O)O	0.89µM*	-22	0.35µM*	-96%	0.89µM*	3%
O=C(OCc1ccccc1)/C(=C(\O)c1ccccc1Br)c1ccc(-c2ccccc2)cn1	56µM*	3	-1%	80%	-8%	·
COC(=O)C1=C[C@@H](C(=O)OC)[C@@H]2C3=C(C(=O)[C@@]2(C)NC(=O)c2ccccc2)[C@H](C)[C@@H]2C(=O)N(Cc4ccccc4)C(=O)[C@@H]2[C@@H]3C1	·	·	·	26%	-19%	·
S=c1[nH]nc(-c2cccnc2)n1/N=C/c1ccco1	?	-7	?	35%	25µM*	-22%
COc1ccc(/C=C2\SC(=Nc3ccccc3)NC2=O)cc1	0%	·	6%	·	·	·
COc1ccc(CNCc2c(F)cccc2F)cc1OC	-39%	1	6%	-4%	4µM*	·
Cc1ccnc(NC(=O)Cc2ccc(-c3ccccc3)cc2)c1	-15%	-1	·	61%	13%	·
O=C(OCC(=O)N1CCN(c2ccccc2)CC1)c1ccc(Cl)nc1	-1%	-6	12%	13%	-2%	·
COc1ccccc1Cc1c(-c2ccc(C)cc2)nc2c(C)cc(Br)cn12	·	-2	·	·	·	·
CC(C)(CO)NCC#Cc1ccccc1	-23%	0	-1%[11.4 µM]	23%	-14%	8%

Bioassay records from PubChem.
